The values that follow come from PubChem BioAssay (EPA / NIEHS).

A short description of experiment [1]: ATG_XTT_Cytotoxicity: Cytotoxicity Assessment in the Attagene TRANS-FACTORIAL HepG2 Assay (AID 2283584).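 On AC50: cells exposed to compound for 24 h before reading; active means loss of viability signal versus DMSO baseline.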 The gist of the method: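 Viability endpoint from XTT after 24 h chemical exposure of reporter-transfected human HepG2 liver cells; signal loss fitted relative to DMSO negative control.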
Experiment [2] is described as follows: TOX21_p53_BLA_p2_viability: Viability Assessment in the Tox21 HCT-116 p53 Agonism Beta-lactamase Assay, Phase 2 (AID 2283591).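 Further: compound exposure lasted 16 h at 37 °C; actives lower the ATP signal meaning cytotoxicity.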 The gist of the method: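 HCT-116 p53-bla cells (4000/well) rested 5 h at 37C, then received compounds in DMSO (217-fold dilution) for 16 h at 37C, 5% CO2. After the CCF4 read, CellTiter-Glo was added; ATP luminescence was read after 30 min at room temperature.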

The structures appear in SMILES notation. Inconclusive results are not listed. Calls of active or inactive are those of the source. How the source made its calls: active means hit-call score of the fitted dose curve at least 0.9, where 1 is the maximum; inconclusive means response in the unintended direction; inactive means score below 0.9.

By AC50 is commonly meant the concentration giving half of the maximal activity seen.

Consider `O=C(Cl)OCCOCCOC(=O)Cl`, for which the compound was called inactive in experiment [1] and in experiment [2].

For the compound `Clc1cnc(Oc2ccc(Oc3ncc(Cl)cc3Cl)cc2)c(Cl)c1`, the compound was classed as inactive in experiment [1] and in experiment [2]. For the compound `CCC[N+](CCC)(CCC)CCC`, the outcome in experiment [1] and in experiment [2] was inactive. Turning to `CCOC(=O)C(SP(=S)(OC)OC)c1ccccc1` (stereo unspecified), the result in experiment [1] and in experiment [2] was inactive. Take `O=C(O)CC(O)(CC(=O)O)C(=O)O`: the result in experiment [1] and in experiment [2] was inactive. On to `CCN(CC)C(=O)C(Cl)=C(C)OP(=O)(OC)OC`, for which the call in experiment [1] and in experiment [2] was inactive. Turning to `CN(N=O)C(N)=O`, the compound was classed as inactive in experiment [1] and in experiment [2]. For the compound `CC(=Cc1ccccc1)[N+](=O)[O-]`, the AC50 in experiment [1] was 23.6 µM (active). For the same compound, the outcome in experiment [2] was inactive. For the compound `O=NN1CCCCCCC1`, the call in experiment [1] and in experiment [2] was inactive. In the case of `O=[N+]([O-])c1ccccc1O`, the outcome in experiment [1] and in experiment [2] was inactive.

As for `CCCCCCCCCCCCBr`, the compound was called inactive in experiment [1] and in experiment [2]. On to `Cc1cccc(C)c1NC(=O)CN1CCCC1=O`, for which the result in experiment [1] and in experiment [2] was inactive.

For `N#CS`, the outcome in experiment [1] and in experiment [2] was inactive. Turning to `COC(=O)Nc1cccc(OC(=O)Nc2cccc(C)c2)c1`, the compound was classed as inactive in experiment [1] and in experiment [2]. Consider `CCCCCCCCCCCCCCC(Br)C(=O)O` (stereo unspecified), for which the compound was called inactive in experiment [1] and in experiment [2]. For the compound `CCOC(=O)CCN(SN(C)C(=O)Oc1cccc2c1OC(C)(C)C2)C(C)C`, the compound was called inactive in experiment [1] and in experiment [2]. For the compound `COC(=O)c1cc(Oc2ccc(Cl)cc2Cl)ccc1[N+](=O)[O-]`, the outcome in experiment [1] and in experiment [2] was inactive. In the case of `N#CCCC(Br)(C#N)CBr` (stereo unspecified), the result in experiment [1] and in experiment [2] was inactive. For `Cc1cc(SCc2sc(-c3ccc(C(F)(F)F)c(F)c3)nc2C)ccc1OCC(=O)O`, in experiment [1], the outcome was inactive. For the same compound, the concentration at half-maximal activity (AC50) in experiment [2] is 15.2 µM (active). In the case of `N#Cc1ccncc1`, the compound was called inactive in experiment [1] and in experiment [2]. Regarding `CC(C)=CC1C(C(=O)OCc2cccc(Oc3ccccc3)c2)C1(C)C` (stereo unspecified), in experiment [2], the compound was classed as inactive.
